Only some compounds are listed: those with a hit (about 4% of all), similar ones and a draw of the others.
KKLEB cytotox = CF airway cell cytotoxicity counter-screen. KKLEB CF airway cells viability, ATPlite luminescence, overnight; stronger effect = lower value; cells stimulated with P. aeruginosa culture filtrate. activity change (cytotoxicity), % at 5 µM. hit rate 0.36% among 360,000;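 active = corrected activity change at or below -50% at 5 µM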
TWEAK Fn14 block = TWEAK-Fn14 signaling inhibition; TWEAK-stimulated Fn14 reporter cells, luciferase luminescence, 8 h; inhibition, % at 10 µM; hit rate 2% among 360,000; AID 1159606; in the data active = inhibition above about 50%
TROY NFkB inh = blocks TROY-dependent signaling in reporter cells | Q293 LMP1-TROYcd NF-kB luciferase reporter, 4 h | inhibition, % at 10 µM | hit rate 0.98% among 360,000 | AID 1347056;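 active = compounds whose plate-normalised and pattern-corrected inhibition of the luciferase reporter signal at the single screening dose is 50% or more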
HIF-2a block = blocks HIF-2a reporter activity; 786-0 RCC cells HIF-2a reporter, luciferase luminescence, overnight; inhibition, % at 18.8 µM; hit rate 0.72% among 360,000; AID 624352;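 active = inhibition of the luminescence signal of 40% or more relative to plate controls, in a single-dose primary screen at 18.75 µM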
CF NFkB inh = cystic fibrosis NF-kB activation inhibition; inhibition, % at 5 µM; hit rate 0.86% among 360,000; KKLEB NF-kB-GFP reporter, PAF-induced, GFP fluorescence overnight; AID 588850;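 active = at least 50% inhibition at 5 µM, scaled per plate between neutral and stimulator controls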;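 also: PAF is a Pseudomonas aeruginosa culture filtrate used as stimulus; plate controls were PAF-stimulated DMSO wells for no effect and unstimulated DMSO wells for full effect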
Peg3 promoter = Peg3 promoter activity inhibition | HeLa PEG-Prom luciferase reporter, luminescence, overnight | inhibition, % at 20 µM | hit rate 1.7% among 360,000 | AID 588405;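 active = inhibition of at least 50% at 20 µM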
Numbers without * were called inactive; . = not tested or not shown.

SMILES	KKLEB cytotox	TWEAK Fn14 block	TROY NFkB inh	HIF-2a block	CF NFkB inh	Peg3 promoter
C[C@H](O)C(=O)C1=Nc2c(nc(N)[nH]c2=O)NC1	-94.8*	8.8	-0.3	3.9	11.6	2.3
CCn1nc(C)c(CN2CCC(C(=O)Nc3cccc(-c4cccc(Cl)c4)c3)CC2)c1C	-25.4	-5.6	8.2	11.7	5.8	68.2*
Cc1ccc(OCC(=O)c2c(O)c3ccccc3oc2=O)cc1C	-0.1	7.1	61.8*	8.9	-5.0	-3.4
c1ccc2sc(NN=C3CCCCCC3)nc2c1	-30.2	76.2*	76.3*	-39.2	-4.5	-100.3
COc1ccc(OC)c(NC(=O)N2CCCc3ccccc32)c1	3.4	44.3	75.8*	-7.8	-4.5	11.5
S=C(NCc1ccccc1)Nc1cccc2cnccc12	0.6	76.8*	41.6	12.5	11.2	29.9
O=C(Nc1cnc2ccccc2c1)c1ccco1	11.1	57.4*	-25.1	-63.6	-6.3	-114.8
CC(=O)Nc1cc(-c2ccc(C(=O)N3CCOCC3)cc2)cn2c(-c3ccc(C(C)=O)cc3)cnc12	14.7	8.0	10.9	28.2	-2.3	18.6
Cc1cc(C)c2oc(=O)cc(CN3CCC(C)CC3)c2c1	-33.0	2.2	-6.0	2.1	16.3	11.7
CN(C)CCCNC(=O)C[C@H]1C[C@H](C(=O)N2CCCCC2)[C@@]2(C)c3[nH]c4cc(-c5ccco5)ccc4c3CCN2C1=O	17.0	-17.7	-19.0	-5.6	-10.7	65.3*
Cc1ccc(OCc2nnc(SCC(=O)Nc3sc(C)c(C)c3C#N)n2C)cc1	-14.8	51.7*	-15.6	-0.8	2.8	-15.4
CC(=O)Oc1c(I)cc(I)cc1C(=O)Nc1ccc(Cl)cc1	-38.9	52.2*	52.2*	-120.9	70.0*	20.5
COc1ccccc1NC(=O)c1sc2ncn(Cc3ccc(C)cc3)c(=O)c2c1C	-21.9	-52.0	12.4	-18.6	19.6	51.7*
O=C(O)CCN1c2cccc3cccc(c23)S1(=O)=O	0.9	-0.5	7.3	20.2	-6.4	4.9
Cc1ccc(COc2ccc(/C=N/O)cc2)cc1	4.4	6.5	-56.3	-176.5	-18.6	-281.5
COc1ccc(C2CC(c3cccs3)=Nc3ccccc3S2)cc1 (stereo not given)	-11.0	1.2	-36.7	-285.4	17.0	-169.7
CC1CCC(NC(=O)COC(=O)c2ccco2)CC1 (stereo not given)	3.3	-11.2	-33.4	-2.4	-13.8	-22.3
COc1ccc(/C=C2\SC(=S)N(CCCC(=O)Nc3ccc(C(=O)O)cc3)C2=O)cc1OC	10.7	-22.4	-5.8	3.2	5.4	7.2
CN(C)CCCNc1nc2cc(-c3ccsc3)sc2c(=O)n1C	0.0	-34.0	2.2	-27.7	-11.4	-3.9
COc1cccc(Nc2nc(N)c([N+](=O)[O-])c(NCc3ccccc3)n2)c1	-16.9	51.1*	-4.5	-80.0	10.5	4.4
c1ccc(C2(CN3CCNC[C@H]3Cc3cccc4ccccc34)CC2)cc1	-1.8	14.6	-12.2	9.5	1.1	78.8*
Cc1ccc(NC(=O)c2sc3nc(C)nc(N4CCN(c5ccccn5)CC4)c3c2C)c(C)c1	-12.2	15.5	14.5	14.9	28.4	16.4
O=C(Nn1cnnc1)c1ccncc1	-13.6	-1.1	-3.7	14.9	5.0	-4.3
COc1ccc(Cn2c(O)c(C=Nc3ccccc3C(=O)O)c3ccccc3c2=O)cc1	10.2	43.9	52.0*	13.9	6.5	21.1
O=C1c2ccccc2-c2nnc(-c3ccc(F)cc3)cc21	-16.1	75.5*	-1.8	-140.7	-10.5	-11.4
SMILES	KKLEB cytotox	TWEAK Fn14 block	TROY NFkB inh	HIF-2a block	CF NFkB inh	Peg3 promoter
COc1ccc(Cl)cc1C(=O)Nc1ccc(NC(C)=O)cc1	2.0	-1.9	-31.9	-22.9	-9.2	-10.7
Cc1ccc(S(=O)(=O)N2C[C@@H]3CCCC[C@@H]3[C@@H](C)[C@H]2c2cn(Cc3ccccc3)c3ccccc23)cc1	18.5	61.4*	42.2	-18.3	-1.0	9.8
CN(C)c1nc2c(N)ncnc2n1[C@H]1O[C@@H](CO)[C@H](O)[C@@H]1O	-10.4	-11.4	-25.6	26.0	5.4	9.7
Cc1ccc(O)c(-c2[nH]ncc2C(=O)c2ccc(Cl)cc2)c1	2.7	34.3	-4.5	11.0	-14.8	10.3
Cc1ccc(S(=O)(=O)N(Cc2nccn2C)C(C)C)cc1	-0.2	-5.5	-15.8	12.4	-3.2	8.6
CCOC(=O)C1CCN(C(=O)CCNC(=O)c2ccccc2OC)CC1	2.0	11.4	-7.0	17.7	11.6	4.4
CN1CCN(Cc2nc3ccccc3c(=O)n2Cc2nc(-c3cccc([N+](=O)[O-])c3)cs2)CC1	-6.8	11.1	15.0	-14.3	-13.4	50.1*
COc1ccc(/C=C2\C(=O)ON=C2c2ccccc2)cc1OC	1.6	1.1	-11.9	22.4	-10.6	37.7
C=Cc1ncc(OC)c2c1[nH]c1ccccc12	-53.9*	23.7	10.3	31.4	5.3	80.5*
NC(c1csc(Nc2cnccn2)n1)C1CCCCC1 (stereo not given)	-4.3	-15.4	3.4	-32.9	-3.5	-9.2
CCOC(=O)c1[nH]c2cc3c(cc2c1NC(=O)CN1CCCC1)OCO3	-5.9	-7.1	6.0	12.4	10.7	5.5
CCOC1=C2[C@@H](CN(S(=O)(=O)c3ccc(C)cc3)[C@H]2c2ccccc2Cl)[C@H]2C(=O)NC(=O)[C@H]2C1	8.3	-7.3	-0.5	8.9	2.6	-4.5
O=C(/C(=C/O)N=Nc1ccccc1)c1ccncc1	3.1	-12.9	-44.2	1.1	-15.4	-5.6
Cc1ccc(S(=O)(=O)N2CCC(C(=O)Nc3ccc4c(c3)COC4=O)CC2)cc1	3.6	-46.0	-10.0	-13.8	-10.8	5.9
COC(=O)c1cc(=O)n(CCc2ccccc2)c(=Nc2ccc(F)cc2)s1	-14.0	10.6	-17.2	9.6	-1.0	14.7
CCc1nc2ccc(C(=O)Nc3cc(-c4ccccc4)ccc3OC)cn2c1N(C)Cc1ccc(OC)cc1	-18.2	-2.7	-14.8	-38.5	29.0	-13.3
CCN(CC)C(=O)C1CCCN(c2ncnc3c2cnn3-c2cccc(C)c2)C1 (stereo not given)	-1.3	50.3*	36.7	-13.3	3.9	-6.2
COc1ccc(NC(=O)C2Cc3c(-c4ccccc4Oc4ccccc4)ccnc3O2)cc1OC (stereo not given)	12.1	63.4*	42.7	10.8	5.1	28.5
O=c1cc(-c2ccccc2)[nH]c2nc3ccccc3n12	-22.6	55.1*	-5.4	-209.3	-13.1	-137.4
O=C(O)[C@H](Cc1ccccc1)NC(=O)C(c1ccccc1)(c1ccccc1)c1ccccc1	41.7	13.8	4.1	10.1	6.1	7.7
